NPC1 promoter act: activates the NPC1 promoter | Huh7 NPC1 promoter luciferase reporter, 24 h | Potency, µM (highest dose often 9.22 µM), for inactives: at the highest dose activation, actives largely listed as activators | 320,000 tested, 2.4% active | AID 485313; further: % of control where 0% means no effect; nearly all actives have a fitted effect of over 60% in size
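Luminescence read-out of NPC1 promoter-driven luciferase in stably transfected Huh7 cells; compounds delivered in DMSO and left 24 h at 37C, 5% CO2, qHTS titration format.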
Luc counter: counter-screen: inhibitors of Kinase-Glo firefly luciferase | Q27757 | Kinase-Glo luciferase, ATP luminescence, 8 min | Potency, µM (highest dose often 38.3 µM), for the others: at the top dose activity change, negative = inhibition, hits mostly inhibitors | 200,000 tested, 0.28% active | AID 1379; further: on the % scale 0 is the no-effect control and ±100 the full control effect; nearly all actives have a fitted effect of over 60% in size
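Inhibition of Kinase-Glo luciferase light generation was assessed at 10 uM ATP in pH 7.2 imidazole buffer, with luminescence measured after eight minutes at ambient temperature.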
FLuc modulator: inhibits or activates purified firefly luciferase, miR-21 counter-screen; purified FLuc, Km substrates, luminescence inhibition; 360,000 tested, 6.9% active; AID 588342; Potency, µM (titrated, usually from 57.5 µM), for the others: at the top dose activity change, negative = inhibition, hits mostly inhibitors; P08659;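 further: plate controls were vehicle for no effect and reference inhibitor for full effect; nearly all actives have a fitted effect of over 55% in size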
Target sequence (P08659 whole entry, looked up): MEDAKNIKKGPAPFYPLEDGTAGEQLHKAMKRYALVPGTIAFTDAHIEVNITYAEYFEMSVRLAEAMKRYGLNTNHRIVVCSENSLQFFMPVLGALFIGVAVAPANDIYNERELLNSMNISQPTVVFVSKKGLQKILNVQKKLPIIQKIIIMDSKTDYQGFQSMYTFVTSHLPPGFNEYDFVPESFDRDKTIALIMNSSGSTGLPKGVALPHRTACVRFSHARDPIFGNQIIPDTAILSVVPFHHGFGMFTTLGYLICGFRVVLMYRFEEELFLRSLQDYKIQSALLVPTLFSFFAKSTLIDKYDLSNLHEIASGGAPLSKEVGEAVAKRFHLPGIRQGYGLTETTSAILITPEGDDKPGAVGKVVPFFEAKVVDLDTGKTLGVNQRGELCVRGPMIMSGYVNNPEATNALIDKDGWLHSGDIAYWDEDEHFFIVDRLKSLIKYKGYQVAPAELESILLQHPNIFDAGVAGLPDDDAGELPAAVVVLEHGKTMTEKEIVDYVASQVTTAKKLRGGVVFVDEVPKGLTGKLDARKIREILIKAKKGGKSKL
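Biochemical qHTS of compounds, final roughly 60 µM downward over six points, against 10 nM purified firefly luciferase using Km concentrations of substrates (10 uM D-luciferin, 10 uM ATP) in Tris acetate pH 7.5 buffer; luminescence output.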
SMN2 splice enh: SMN2 splice variant enhancement. HEK293 SMN2-luciferase splicing reporter, luminescence, 30-36 h. Potency, µM (top dose mostly 46.1 µM), for inactives: at the highest dose activity change, positive = activation, hits mostly activators. 210,000 tested, 2.8% active. AID 1458; further: % of control where 0% means no effect; nearly all actives have a fitted effect of over 55% in size
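qHTS luciferase splicing reporter: luminescence rises when SMN2 exon 7 is included in transfected HEK293 cells. Compound exposure lasted 30-36 h at 37C, with 4.5 mM final sodium butyrate as control, followed by a ONE-Glo read.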
Rab9 prom act: activators of Rab9 promoter | Huh7 Rab9 promoter-luciferase reporter, luminescence, 24 h | Potency, µM (top dose mostly 9.22 µM), inactives show top-dose activation, negative = inhibition, usual class: activators | 320,000 tested, 2.8% active; further: % of control where 0% means no effect; nearly all actives have a fitted effect of over 60% in size
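Cells were plated at 1500 per well in reduced-serum medium with 10% FBS and left 2 h. Compound in DMSO was then added for 24 h at 37 °C. Reporter signal was read by luminescence after 10 min with luciferase detection reagent.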
ELG1 genotoxic: genotoxicity induction in ELG1-luciferase HEK293T cells; HEK293T ELG1-luciferase reporter, luminescence, 16 h; Potency, µM (series often up to 46 µM), without a hit: at the top dose activity change, positive = activation, most hits filed as activators; 330,000 tested, 1.3% active; AID 504466; further: % of control where 0% means no effect; nearly all actives have a fitted effect of over 60% in size
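16 hr compound incubation (37 °C, 5% CO2) of HEK293T cells carrying luciferase-tagged ELG1; luciferase then measured by ONE-Glo luminescence after 30 min at RT.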
The depositor's hits bear a star; ? = inconclusive; · = no result shown; [ ] = remark or other dose. Sampled rows, rich in hits. Any-hit rate of the full collection: about 7.3%. The call rests on the fitted dose curve; in most records, active means well fitted curve in the direction sought with a large enough effect; inconclusive means small, poorly fitted or top-dose-only effect, or another doubt; inactive means no such curve, though single readings can be large; an effect the other way counts as inactive or inconclusive. Potency means the concentration at half of the fitted maximal effect.

SMILES | NPC1 promoter act | Luc counter | FLuc modulator | SMN2 splice enh | Rab9 prom act | ELG1 genotoxic
CN(C)c1ccc(/C=N/NC(=O)c2ccn(C)n2)cc1 | 2.5µM* | · | 3.8µM* | · | 4.5µM* | ?
Cc1cc(O)c(-c2cc(C(=O)Nc3cccnc3)[nH]n2)cc1C | 0.25µM* | · | 1.9µM* | · | 1µM* | 3.7µM*
Cc1ccc(Cc2cnc(NC(=O)c3cccs3)s2)cc1 | 2.8µM* | -4% | 2.7µM* | 14µM* | ? | -1%
c1csc(CSc2nnc3sc4ccccc4n23)c1 | ? | 2% | 17µM* | 14µM* | 3.2µM* | ?
CN(C(=O)c1cc(-c2ccccc2)on1)C1CCCCC1 | 1.3µM* | · | 8.5µM* | · | 2.8µM* | ?
CCc1ccc(NCc2cc3ccc(OC)cc3n(CC(=O)Nc3ccccc3C)c2=O)cc1 | · | · | 1% | · | · | ·
Cc1sc(NC(=S)NC(=O)c2ccco2)c(C#N)c1C | 0% | 4% | 2.7µM* | · | ? | ?
CCCc1ccc2oc(C(=O)NCCc3nc(C(=O)OCC)cs3)c(C)c2c1 | 4µM* | · | 13µM* | · | 2µM* | 14%
CC12C=CC(=O)C=C1CCC1C2=CCC2(C)C1CC[C@@H]2C(=O)CN1CCN(c2cc(N3CCCC3)nc(N3CCCC3)n2)CC1 (stereo partly drawn) | · | · | · | -14% | · | ·
CC1=C(c2ccc(C)cc2)S(=O)(=O)NC1=NCCCN1CCN(c2ccccc2F)CC1 | · | · | 0% | · | · | ·
O=c1cccccc1NN=C1CCCCCC1 | 2.2µM* | · | 6µM* | · | 3.2µM* | 15µM*
CN(C)Cc1cc(C(C)(C)C)cc(CNC2CCCCC2)c1O | · | -4%[7.66 µM] | · | -13%[9.22 µM] | · | ·
COc1cc(/C=N/NC(=O)c2cc(C3CC3)[nH]n2)ccc1O | -3% | · | ? | · | -4% | -1%
Cc1ccc(-c2cc(C(=O)N/N=C\c3cnn(C)c3C)c3ccccc3n2)cc1C | 12% | -11% | 0.67µM* | 1% | 25% | ?
CC(C)C(=O)Nc1ccc(-c2nc3cccnc3o2)cc1 | 0.56µM* | -1% | 2.7µM* | 4.5µM* | 0.5µM* | ?
COc1ccc(/C(N)=N/OC(=O)c2ccc(Br)o2)cc1 | ? | · | 6µM* | · | ? | ?
CCCn1c(-c2ccc(F)cc2)nc2c(NCCN(C)C)nc(C)nc21 | · | -2% | · | 1% | · | ·
Cc1cc(C)nc(Nc2nc3ccccc3o2)n1 | 23% | · | -10% | · | 18% | 3%
CN(Cc1cc(Br)cc(Br)c1O)Cc1c(O)ccc2ccccc12 | · | -7%[7.66 µM] | · | -3%[9.22 µM] | · | ·
Cc1cc(C(=O)Nc2ccc(N3CCCCC3)cc2)no1 | 0.32µM* | · | 1.3µM* | · | 0.28µM* | ?
Cc1ccc(Nc2n[nH]c(C)c2[N+](=O)[O-])cc1C | 1.6µM* | -6% | 3µM* | 11µM* | 1.1µM* | ?
COc1ccc(C(=O)N/N=C\c2coc3ccccc3c2=O)cc1 | -3% | · | 4.8µM* | · | -5% | -7%
Cc1cccc(C(=O)O/N=C/c2ccc(Br)cc2)c1 | -2% | -7% | 3.4µM* | -23% | -3% | ?
CCOC(=O)c1sc(=NC(=O)c2ccc(F)cc2)n(C)c1C | 4% | · | 0.67µM* | · | 23% | ?
CCOC(=O)C(=O)Cc1nc2ccccc2s1 | 3% | · | 19µM* | · | 12% | 2%
SMILES | NPC1 promoter act | Luc counter | FLuc modulator | SMN2 splice enh | Rab9 prom act | ELG1 genotoxic
COc1ccc2c(c1O)C(=O)c1ccccc1C2=O | ? | · | ? | · | ? | 14%
Cc1ccc(C)c(NC(=O)CCC(=O)N/N=C/c2ccc3c(c2)OCO3)c1 | 0% | -14% | 11µM* | · | -2% | 2%
CC(=O)c1cccc(NC(=O)c2cc(-c3cccs3)on2)c1 | -2% | · | 0.85µM* | · | 1% | ?
CC1=Nn2c(nc3sc4c(c3c2=O)CCCC4)SC1 | 25% | -26% | 21µM* | 10µM* | ? | ?
O=C(CCc1nc2ccccc2s1)OCC(=O)c1ccccc1 | 14% | 1% | 19µM* | 18% | 22% | 13%
Cc1cc(C)n(-c2nc(-c3ccccc3)cs2)n1 | 26% | -4% | 9.5µM* | 23% | ? | 18µM*
Cc1sc(NC(=O)c2ccco2)c(CN2CCN(c3ccc(F)cc3)CC2)c1C | 0% | -4% | ? | -21% | 0% | -3%
Cc1cc(NC2CCCC2)n2ncc(-c3ccccc3)c2n1 | ? | · | 0.21µM* | · | ? | 0.16µM*
CCC(=O)c1ccc(CCCCCC(=O)O)s1 | 13% | -2% | 9.5µM* | · | 4% | 12%
Cc1ccc(C)c(NC(=O)c2cc(C)nc3ccccc23)c1 | 0% | · | -2% | · | 0% | -3%
C[C@@H]1CC[C@@]2(OC1)OC1CC3C4CC=C5CC(O)CCC5(C)C4CCC3(C)C1[C@@H]2C (stereo partly drawn) | · | 3% | · | 9% | · | ·
COc1cc(N=c2ssnc2Cl)c(OC)cc1Cl | -1% | 11% | 17µM* | 0% | 1% | -3%
COc1cccc(/C=C2/C(=O)NN(c3ccc(Br)cc3)C2=O)c1O | -3% | · | 1.9µM* | · | -2% | 2%
COC(=O)c1ccc(COc2ccc3ccc(=O)oc3c2)o1 | 14% | · | -19% | · | 19% | 11%
Cc1nnc(N2CCN(C(=O)Nc3cc(F)ccc3F)CC2)c2nn(-c3ccc(Cl)cc3)c(C)c12 | · | · | -11% | · | · | ·
O=C(O)COCc1nc2ccccc2s1 | 0% | · | 3% | · | -3% | -2%
Cc1ccc(Oc2cnc3ccccc3n2)cc1 | ? | -5% | 12µM* | 5% | ? | 7%
O=C(COc1ccc(-c2ccccc2)cc1)Nc1cccnc1 | -12% | · | 5.4µM* | · | -3% | 17%
CCN(CC)CCOC(=O)c1ccc(NC(=O)c2cn(-c3ccccc3)nc2-c2cccs2)cc1 | 9% | -4% | 6µM* | -100% | 19% | ?
C=CCSC1=N/C(=C\C=C\c2ccco2)C(=O)S1 | 6% | -1% | 13µM* | 7% | 2% | 1%
COc1ccc2c(c1)cc1c(=O)n(CC(=O)NCc3ccco3)nc(C)n12 | · | · | 0% | 2% | · | ·
O=[N+]([O-])c1ccc(N/N=C/c2cccc(O)c2O)c(S(=O)(=O)N2CCOCC2)c1 | -13% | -3% | -2% | 13% | -23% | -9%
Cn1cc(CN(C(=O)Nc2ccccc2)C2CCCCC2)c2ccccc21 | · | · | -14% | -2% | · | ·
Brc1ccc(-c2nnc(-c3ccccc3Br)o2)cc1 | 1.1µM* | -18% | 1.3µM* | 14µM* | 0.71µM* | 2.9µM*
Cn1c2ccccc2c2ncn(CCC3=CCCCC3)c(=O)c21 | 28% | · | 17µM* | · | 4.5µM* | ?
CSc1ccc(C(=O)Nc2ccc(-c3nc4ccccc4s3)c(O)c2)cc1 | · | · | -1% | · | · | ·

Assay outcomes: PubChem, National Center for Advancing Translational Sciences (NCATS)
